Source: PubChem BioAssay
AHR act: activates the human aryl hydrocarbon receptor; AHR-responsive luciferase reporter cells, luminescence; activation, % at 5 µM; 320,000 tested, 2.5% active; in the data active = activation above about 47%;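 note: 0% = vehicle wells and 100% = reference agonist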
hgDAF-12 ag: activates the H. glycines DAF-12 receptor ligand-binding domain | HEK293 GAL4-hgDAF12 UAS-luciferase reporter, agonist luminescence; normalized to butyrate control | activation, % at 6.8 µM | 370,000 tested, 1.8% active;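 active = activation above a cutoff set at the mean of all screened compounds plus 3 SD, cut at about 10% in these data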;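 note: 0% = DMSO wells and 100% = sodium butyrate wells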
hcDAF12 agonist: activators of H. contortus DAF-12 nuclear receptor; activation, % at 6.8 µM; 370,000 tested, 1.4% active; AID 652067; HEK293 hcDAF-12 lit1-tk-luc reporter, luminescence; 0% DMSO, 100% Δ7-dafachronic acid;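 active = activation above the mean of all tested compounds plus 3 SD, cut at about 5.5% in these data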;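 note: 100% = response to 3 µM Δ7-dafachronic acid high control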
DAX1 inh-1: blocks DAX1 repression of SF-1 activated StAR promoter; inhibition, % at 6.8 µM; 370,000 tested, 1.1% active; HEK293T StAR-luciferase reporter, SF-1/DAX-1 repression relief;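 active = inhibition above the mean over all tested compounds plus 3 SD, cut at about 3.6% in these data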;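 note: 0% = DAX-1 cells with DMSO and 100% = cells lacking DAX-1 with DMSO; higher inhibition means more luminescence from relief of DAX-1 repression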
DAX1 inh-2: inhibits human nuclear receptor DAX1; P51843; HEK293 Gal4-DAX1 luciferase reporter, luminescence; inhibition, % at 6.75 µM; 340,000 tested, 0.99% active; AID 504766;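 active = inhibition above the mean over all tested compounds plus 3 SD, cut at about 4.2% in these data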;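 note: 0% = DAX1-transfected cells with DMSO and 100% = empty-vector control cells with DMSO; inhibition shows as a rise in luminescence from relieved DAX1 repression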
Target sequence (P51843 207-470 limits assumed): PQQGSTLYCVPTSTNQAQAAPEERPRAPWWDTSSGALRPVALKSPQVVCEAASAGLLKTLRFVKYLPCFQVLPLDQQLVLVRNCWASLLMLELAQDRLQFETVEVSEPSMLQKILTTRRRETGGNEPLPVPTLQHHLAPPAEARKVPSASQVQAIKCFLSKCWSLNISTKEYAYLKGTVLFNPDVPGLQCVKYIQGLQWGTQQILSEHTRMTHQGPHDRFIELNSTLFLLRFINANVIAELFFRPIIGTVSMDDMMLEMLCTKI
ssDAF-12 act: activators of S. stercoralis DAF-12 nuclear receptor; activation, % at 6.8 µM; 370,000 tested, 1% active; HEK293 ssDAF-12/GRIP1 lit1-tk-luc reporter, luminescence; % of 3 µM dafachronic acid response;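 active = activation above the mean over all tested compounds plus 3 SD, cut at about 0.9% in these data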;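 note: 0% = DMSO-only wells and 100% = 3 µM delta7-dafachronic acid wells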
Starred values were filed as active, the others as inactive. Most compounds without a hit are left out; they make up all but 5.7% or so of the library.

For Cc1nc2nc(Cc3ccccc3)nn2c(C)c1Cl the results were AHR act -3, hgDAF-12 ag 2, hcDAF12 agonist 1, DAX1 inh-1 0, DAX1 inh-2 0 and ssDAF-12 act -1.
`NC(=O)N/N=C/c1sc(N2CCCCC2)nc1-c1cccs1` gave AHR act 21, hgDAF-12 ag 12*, hcDAF12 agonist 0, DAX1 inh-1 -2, DAX1 inh-2 -2 and ssDAF-12 act -1.
Screening CCCN1C(=O)c2cc(C(=O)Nc3cccc(C(C)=O)c3)ccc2C1Nc1cccc(C(C)=O)c1 (stereo not drawn) returned AHR act 4, hgDAF-12 ag -9, hcDAF12 agonist -3, DAX1 inh-1 -2, DAX1 inh-2 -2 and ssDAF-12 act -2.
For Cc1ccc(/C=C/C(=O)c2cc(Br)ccc2OC(=O)c2ccco2)cc1 the results were AHR act 9, hgDAF-12 ag -2, hcDAF12 agonist -2, DAX1 inh-1 -1, DAX1 inh-2 0 and ssDAF-12 act 0.
Screening O=C(CSc1nnc(COc2ccc(Cl)cc2)o1)N(c1ccccc1)C1CCS(=O)(=O)C1 (stereo not drawn) returned hgDAF-12 ag -1, hcDAF12 agonist -3, DAX1 inh-1 -3, DAX1 inh-2 -2 and ssDAF-12 act -2.
O=C(c1ccco1)N1N=C(c2ccc(Br)cc2)CC1c1ccco1 (stereo not drawn) was read as AHR act -4, hgDAF-12 ag -1, hcDAF12 agonist -2, DAX1 inh-1 2, DAX1 inh-2 1 and ssDAF-12 act -1.
Screening CCOC(=O)c1sc2nc3c(SCCC#N)cc(C(=O)c4cc(F)ccc4O)cn3c(=O)c2c1C returned AHR act 15, hgDAF-12 ag 4, hcDAF12 agonist 4, DAX1 inh-1 1, DAX1 inh-2 0 and ssDAF-12 act 1.5*.
For CCOC(=O)c1cccc(Nc2ncnc3ccccc23)c1 the results were AHR act 11, hgDAF-12 ag 1, hcDAF12 agonist -2, DAX1 inh-1 0, DAX1 inh-2 0 and ssDAF-12 act -1.
Screening c1ccc(-n2cnc3ccccc32)cc1 returned AHR act 1, hgDAF-12 ag 11*, hcDAF12 agonist -1, DAX1 inh-1 1, DAX1 inh-2 2 and ssDAF-12 act -1.
`Cc1cc(Nc2ccc(F)cc2Cl)n2nc(C)nc2n1` gave AHR act 40, hgDAF-12 ag -1, hcDAF12 agonist 1, DAX1 inh-1 0, DAX1 inh-2 0 and ssDAF-12 act -2.
For CCN1C(=O)[C@H]2[C@@H](c3ccc(-c4cccc(Cl)c4)cc3)N3CCCC[C@@]3(C(=O)OC)[C@H]2C1=O the results were AHR act 3, hgDAF-12 ag 1, hcDAF12 agonist -2, DAX1 inh-1 0, DAX1 inh-2 1 and ssDAF-12 act -1.
CC(CN1C(C)CCCC1C)OC(=O)c1cccc(Br)c1 (stereo not drawn) was read as AHR act -1, hgDAF-12 ag 0, hcDAF12 agonist -2, DAX1 inh-1 0, DAX1 inh-2 0 and ssDAF-12 act -1.
Cc1ccc(CNC(=O)CC(C)S(=O)(=O)c2cc3c(cc2C)NC(=O)CO3)cc1 (stereo not drawn) was read as AHR act 0, hgDAF-12 ag -2, hcDAF12 agonist -2, DAX1 inh-1 0, DAX1 inh-2 1 and ssDAF-12 act -1.
For COC(=O)c1cccc(C(=O)N2CCCC(C(=O)c3cccc(OC(C)C)c3)C2)c1 (stereo not drawn) the results were AHR act 1, hgDAF-12 ag 0, hcDAF12 agonist 5.8*, DAX1 inh-1 -1, DAX1 inh-2 0 and ssDAF-12 act 0.
Screening CC(C)(C)c1ccc(/C=N/NC(=O)C2CCCC2)cc1 returned hgDAF-12 ag 6, hcDAF12 agonist 1, DAX1 inh-1 3, DAX1 inh-2 2 and ssDAF-12 act 0.
`Cc1cccc(NC(=O)Cn2nnc3ccccc32)c1` gave AHR act 7, hgDAF-12 ag 9, hcDAF12 agonist 3, DAX1 inh-1 3, DAX1 inh-2 4.7* and ssDAF-12 act 0.
COCCCNc1nc(N)c([N+](=O)[O-])c(Nc2ccccc2OC)n1 was read as AHR act 56*, hgDAF-12 ag 4, hcDAF12 agonist -1, DAX1 inh-1 0 and ssDAF-12 act -1.
C=CCOC(=O)c1sc(NC(=O)c2ccco2)nc1C was read as AHR act 31, hgDAF-12 ag 11*, hcDAF12 agonist 5, DAX1 inh-1 3, DAX1 inh-2 2 and ssDAF-12 act 0.
O=C(N/N=C\c1ccccc1)c1cccc(C(=O)N/N=C\c2ccccc2)n1 was read as AHR act 70*, hgDAF-12 ag 2, hcDAF12 agonist 1, DAX1 inh-1 0 and ssDAF-12 act 0.
For COc1ccc(Nc2nc(N3CCCC3)c3ccccc3n2)cc1 the results were AHR act 50*, hgDAF-12 ag -5, hcDAF12 agonist -4, DAX1 inh-1 -3, DAX1 inh-2 -1 and ssDAF-12 act -2.
For COc1ccc(/C=N/n2cnnc2SCCO)cc1OC the results were AHR act 5, hgDAF-12 ag 1, hcDAF12 agonist 0, DAX1 inh-1 1, DAX1 inh-2 0 and ssDAF-12 act -1.
Screening Cc1ccc(O)c(C(=O)CC(=O)c2cccc(F)c2)c1 returned AHR act -1, hgDAF-12 ag 8, hcDAF12 agonist 2, DAX1 inh-1 2, DAX1 inh-2 1 and ssDAF-12 act 0.
Screening Cc1nnc(SCC(=O)NC(C)(C)C)n1NCc1c(F)cccc1Cl returned AHR act 0, hgDAF-12 ag -3, hcDAF12 agonist -1, DAX1 inh-1 1, DAX1 inh-2 2 and ssDAF-12 act -2.
`O=[N+]([O-])c1ccccc1S(=O)(=O)Nc1ccc(-c2ccc(N3CCOCC3)nn2)cc1` gave AHR act 9, hgDAF-12 ag 1, hcDAF12 agonist 0, DAX1 inh-1 2, DAX1 inh-2 -1 and ssDAF-12 act -1.
`COc1cccc(NC(=O)c2cnc(SC)nc2)c1` gave AHR act 9, hgDAF-12 ag 3, hcDAF12 agonist 4, DAX1 inh-1 0, DAX1 inh-2 0 and ssDAF-12 act 1.3*.
Screening CSc1ncc(Cl)c(C(=O)Nc2cccc(Cl)c2)n1 returned AHR act 55*, hgDAF-12 ag 1, hcDAF12 agonist 2, DAX1 inh-1 0, DAX1 inh-2 -1 and ssDAF-12 act 0.
Screening c1cncc(-c2nc3ccccc3o2)c1 returned AHR act 0, hgDAF-12 ag 1, hcDAF12 agonist -1, DAX1 inh-1 1, DAX1 inh-2 0 and ssDAF-12 act -1.
For Nc1nc(NCc2ccco2)nc(Nc2ccc(F)cc2)c1[N+](=O)[O-] the results were AHR act 113*, hgDAF-12 ag -1, hcDAF12 agonist -1, DAX1 inh-1 0, DAX1 inh-2 0 and ssDAF-12 act -2.
`O=C(NCc1ccccc1)c1cccc(COc2cc(Cl)ccc2Cl)c1` gave AHR act 17, hgDAF-12 ag 11*, hcDAF12 agonist 0, DAX1 inh-1 0, DAX1 inh-2 0 and ssDAF-12 act 0.
